HPGD block = inhibitors of human 15-hydroxyprostaglandin dehydrogenase (HPGD); P15428; purified HPGD, NADH fluorescence kinetic, PGE2 substrate; Potency, µM, for the others: at the highest dose activity change, negative = inhibition, actives largely listed as inhibitors; actives 4.3% (n = 150,000); AID 894; active means well fitted inhibition curve with a large enough effect, not every such curve was filed as active; inconclusive means small, poorly fitted or top-dose-only effect, or another doubt; inactive means no such curve, though single readings can be large or run the other way
Target sequence (P15428 whole entry, looked up): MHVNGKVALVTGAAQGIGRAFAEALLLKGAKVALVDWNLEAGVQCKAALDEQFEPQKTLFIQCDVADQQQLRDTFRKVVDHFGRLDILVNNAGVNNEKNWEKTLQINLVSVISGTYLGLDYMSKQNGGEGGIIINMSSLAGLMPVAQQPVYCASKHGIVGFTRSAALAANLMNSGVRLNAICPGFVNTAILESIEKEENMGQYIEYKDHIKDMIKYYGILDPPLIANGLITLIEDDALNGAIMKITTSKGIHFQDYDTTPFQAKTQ
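NADH formation kinetics: reaction with 30 uM PGE2 and 1 mM NAD+ (final), 20 nM enzyme, Tris-HCl pH 8 with Tween 20, after 15 min compound preincubation at room temperature. Fluorescence change, last versus first of five reads.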
NPSR antagonist = antagonists of human neuropeptide S receptor cAMP signaling | CHO-NPSR cells, cAMP TR-FRET, antagonist mode | Potency, µM (top dose mostly 38.3 µM), inactives show at the top dose activity change, negative = inhibition, most hits filed as inhibitors | actives 1% (n = 220,000) | AID 1461; further: nearly all actives have a fitted effect of over 50% in size
Tau FP inhib = tau fibrillization inhibition (FP); P10636; K18 P301L tau heparin fibrillization, Alexa594 FP, 6 h; Potency, µM (titrated, usually from 57.7 µM), for the others: at the highest dose activity, negative = inhibition, actives largely listed as inhibitors; actives 0.39% (n = 280,000); further: nearly all actives have a fitted effect of over 55% in size
Target sequence (P10636 561-689 P618L limits assumed): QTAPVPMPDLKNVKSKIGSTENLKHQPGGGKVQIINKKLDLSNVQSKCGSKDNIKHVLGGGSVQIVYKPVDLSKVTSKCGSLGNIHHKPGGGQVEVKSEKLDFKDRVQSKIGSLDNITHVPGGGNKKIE
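Read-out: fluorescence polarization of Alexa 594-labeled tau (0.24 uM), 555 nm excitation, 632 nm emission. Mixtures held 15 uM unlabeled K18 P301L, compound and 20 uM heparin, pH 7 acetate buffer, incubated 6 hr at 37 C.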
Tau fluor counter = counter-screen for tau fibril formation inhibitors | actives 0.93% (n = 280,000) | tau K18 P301L Alexa594 fluorescence, heparin fibrillization | Potency, µM (series often up to 57.7 µM), inactives show at the top dose activity change, negative = decrease; further: nearly all actives have a fitted effect of over 55% in size
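Human tau K18 P301L (15 uM unlabeled, 0.24 uM Alexa 594-labeled) in 100 mM sodium acetate pH 7 with 20 uM heparin, 6 hr at 37 C. ThT 30 uM added, 1 hr ambient; Alexa 594 FP and total fluorescence read at 555/632 nm.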
ALDH1A1 inh = inhibitors of human aldehyde dehydrogenase 1A1 | P00352 | Purified ALDH1A1, NADH fluorescence, propionaldehyde substrate | Potency, µM (titrated, usually from 75.3 µM), without a hit: at the top dose activity, negative = inhibition, actives largely listed as inhibitors | actives 7.3% (n = 220,000) | AID 1030; active means well fitted inhibition curve with a large enough effect, not every such curve was filed as active; inconclusive means small, poorly fitted or top-dose-only effect, or another doubt; inactive means no such curve, though single readings can be large or run the other way;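 further: plate controls were no enzyme wells and a reference inhibitor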
Tau ThT inhib = tau fibrillization inhibition (ThT binding); P10636; recombinant tau K18 P301L, heparin-induced fibrillization, ThT fluorescence; Potency, µM (titrated, usually from 57.4 µM), for the others: at the top dose activity, negative = inhibition, actives largely listed as inhibitors; actives 2.1% (n = 270,000); AID 1460; further: nearly all actives have a fitted effect of over 55% in size
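Using a mix of unlabeled (15 uM) and Alexa 594-labeled (0.24 uM) tau K18 P301L, heparin-triggered fibrillization over 6 hr at 37 C was scored by ThT fluorescence.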
An asterisk follows results filed as active; u = inconclusive; x = no result given; [ ] = another dose, or the depositor's remark. An excerpt weighted towards active compounds, which were near 9.5% of everything screened. Unless noted, the call rests on the fitted dose curve; in most records, active means well fitted curve in the direction sought with a large enough effect; inconclusive means small, poorly fitted or top-dose-only effect, or another doubt; inactive means no such curve, though single readings can be large; an effect the other way counts as inactive or inconclusive. Unless noted, on the % scale 0 is the no-effect control and ±100 the full control effect; potency means the concentration at half of the fitted maximal effect.

SMILES	HPGD block	NPSR antagonist	Tau FP inhib	Tau fluor counter	ALDH1A1 inh	Tau ThT inhib
CC(C)(C)c1ccc(/C=C/C(=O)Nc2ccc3c(c2)OCCO3)cc1	-15.0%	x	u	10µM*[quencher]	-3.0%	u
O=C(CSc1ccccn1)Nc1nc2ccccc2s1	-4.6%	-3.9%	-5.7%	-10.9%	-7.2%	-4.0%
CCCCOc1ccc(C2=NC(c3ccncc3)=Nc3ccc(OCC)cc3N2)cc1	x	x	17.9%	u	x	u
COc1ccc(-c2nn(CCC(=O)O)cc2/C=C2\SC(N)=NC2=O)cc1	11.2µM*	8.9%	3.7%	-1.8%	4.2%	-11.3%
COc1ccc(CCNC(=O)COc2ccc(S(=O)(=O)N3CCCC3)cc2)cc1	x	-11.6%	2.2%	4.5%	10µM*	4.0%
Cc1cc(C(=O)NCCC2=CCCCC2)ccc1[N+](=O)[O-]	x	19.8%	-5.7%	-27.0%	25.1µM*	u
Cn1c(=O)cc(SCC(=O)N2CCOCC2)c2ccc(Cl)cc21	-26.4%	-14.0%[46.1 µM]	2.3%	7.4%	-6.7%	4.2%
COc1ccc(OC)c(NC(=O)N2CCCC(CNS(=O)(=O)c3cccs3)C2)c1 (stereo unspecified)	x	17.4%	4.4%	-15.5%	u	-11.5%
COc1ccc(C)cc1NC(=O)CNc1ccccc1CN(C)C1CCCCC1	x	-40.7%	3.7%	-10.7%	20µM*	-1.8%
NNC(=O)c1sc2cc(C(F)(F)F)cnc2c1-c1ccccn1	x	-18.3%	-0.7%	-0.4%	7.08µM*	-8.6%
Cc1cccc(NC(=O)CSc2nc(C)c(CC(=O)c3ccc(Br)cc3)c(C)c2C#N)c1C	-1.5%	6.31µM*	-2.6%	-17.1%	7.2%	-7.4%
O=C(CN1C(=O)c2ccccc2C1=O)Nc1nccs1	x	4.0%	1.7%	-2.6%	x	x
CN1CCO[C@H](c2ccccc2)c2ccccc2C1	-0.5%	x	x	x	9.8%[20.9 µM]	x
C/C(=N/NC(=O)CC1N=C(Cc2ccccc2)NNC1=O)c1cccnc1 (stereo unspecified)	x	7.0%	3.5%	10.1%	4.3%	5.1%
O=C(c1ccccc1)c1nnc(-c2ccncc2)o1	-17.3%	-1.1%[46.1 µM]	-3.2%	-8.7%	5.1%	-14.7%
CCOP(=O)(c1ccccc1)c1nc(-c2ccccc2C)oc1N1CCCCC1 (stereo unspecified)	-16.9%	10µM*	-2.7%	-22.3%	-9.7%	u
O=C(Oc1ccc2ccc(=O)oc2c1)c1cccs1	-8.7%	-2.4%	0.9%	0.9%	u	-4.8%
CCN(CC)S(=O)(=O)c1ccc2nc(CCl)[nH]c2c1	x	-4.1%	5.0%	2.7%	20µM*	3.3%
CC(C)c1ccc(Nc2c(-c3ccco3)nc3ccccn23)cc1	x	x	-7.0%	u	x	-18.3%
Cc1ccc(C(=O)N/C(=C\c2ccc(Cl)cc2)C(=O)NCC2CCCO2)cc1 (stereo unspecified)	-0.3%	12.8%	-6.3%	-3.9%	13.4%	3.3%
Oc1ccccc1/C=N/c1c(-c2ccco2)nc2ccccn12	u	3.4%[46.1 µM]	u	22.4µM*[quencher]	u	22.4µM*
O=C(O)c1ccccc1-c1ccccc1C(=O)c1ccccc1	-9.9%	x	x	x	-9.1%[13.5 µM]	x
Cc1ccc(-c2nn3cnnc3c3ccccc23)cc1	x	0.0%	-1.5%	-7.5%	u	-7.8%
CN(C)CCCN(C(=O)c1cccs1)c1nc(-c2ccccc2)cs1	-2.6%	2.1%[46.1 µM]	-11.5%	-20.9%	-1.4%	-16.8%
COC(=O)c1cccc(Nc2c(-c3ccc(OC)cc3)nc3nc[nH]n23)c1	x	x	-9.0%	u	x	u
SMILES	HPGD block	NPSR antagonist	Tau FP inhib	Tau fluor counter	ALDH1A1 inh	Tau ThT inhib
COc1ccc(NS(=O)(=O)c2cc(C)ccc2C)cc1	14.1µM*	-19.9%[46.1 µM]	1.9%	-10.7%	0.562µM*	-3.5%
O=C1c2ccccc2NC2(CCCC2)N1O	20µM*	3.1%[46.1 µM]	-0.5%	-9.4%	1.1%	-4.9%
Fc1ccc(C2c3[nH]c4ccccc4c3CCN2Cc2cccn2-c2ncccn2)cc1 (stereo unspecified)	x	5.9%	-15.0%	8.5%[2.34 µM]	10µM*	7.6%
CCCc1[nH]nc2c1C(c1cccc(OC)c1)C(C#N)=C(N)O2 (stereo unspecified)	-1.5%	-12.3%[46.1 µM]	-1.8%	-9.6%	20µM*	-1.2%
CCOC(=O)C1=C(C)Nc2nnnn2C1c1ccc(OC)c(Br)c1 (stereo unspecified)	-21.3%	-32.3%	-4.8%	-25.5%	-7.1%	-5.9%
O=C(CCCOc1ccc(Cl)cc1Cl)N1CCN(c2ccccn2)CC1	u	-25.1%[46.1 µM]	3.5%	-16.8%	-12.4%	u
O=C(N/N=C/c1cccs1)c1cc(-c2ccc3ccccc3c2)n[nH]1	-28.6%	u	u	u	12.1%	u
O=C(COC(=O)/C=C/c1cccs1)Nc1nc(-c2cccc(Br)c2)cs1	x	-6.1%	-13.7%	-14.8%	x	-2.0%
Nc1ccc(N=Nc2ccccc2)c(N)c1	-12.4%	x	x	x	u	x
COCCCn1c(SCc2nnc(-c3ccccc3)o2)nc2sc3c(c2c1=O)CCC3	14.1µM*	u	-1.3%	-8.5%	u	u
O=c1oc2ccccc2c(N2CCCCC2)c1CN1CCCC1	-5.5%	5.6%[46.1 µM]	1.6%	3.5%	-12.2%	-1.2%
CCOC(C)(C)C	-0.8%	x	x	x	5.5%	x
COc1cc([N+](=O)[O-])cc(/C=N/NC(=O)Cn2nccc2C)c1O	x	7.9%	-4.6%	-9.9%	x	x
O=C(NC(=S)Nc1ccc2c(c1)OCO2)c1ccc(Cl)cc1	-14.7%	-6.0%	-3.0%	-17.0%	14.1µM*	-17.5%
